Test results from PubChem BioAssay (EPA / NIEHS).
“And” between values parts separate entries of the source, which are not always exact repeats. Identical values can stand only once. The source made the active and inactive calls. The calls were made as follows: active = hit-call score of the fitted dose curve at least 0.9, where 1 is the maximum; inactive = score below 0.9.

Each compound was assayed on Interleukin-8 (IL8), CXCL8 (gene 3576) (assay: BSK_3C_IL8: BioMAP Diversity Plus: 3C Assay for Interleukin-8 (IL8) Biomarker Activity (AID 2283020)). Conditions: primary human endothelial cells (HUVEC); actives raise or lower the signal.
Summary of the method: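 IL-8 was measured by ELISA in HUVEC cultures 24 h after chemical dosing, with gain or loss of signal fitted relative to DMSO. Parallel SRB total-protein staining tracked overt cytotoxicity.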
With `CCN=C1C=CC(=C(c2ccc(N(CC)CC)cc2)c2ccc(N(CC)CC)cc2)c2ccccc21` the AC50 was 4.77 µM (active) and 4.29 µM (active). With `OCC(O)CC(F)(F)C(F)(F)C(F)(F)C(F)(F)F` (configuration not stated) the outcome was “inactive”. For `C=CC(=O)OCC(F)(F)C(F)(F)C(F)(F)COC(=O)C=C`, the AC50 was 23.9 µM (active) and 31 µM (active). In the case of `FC(F)(F)C(F)(F)C(F)(F)C(F)(F)C(F)(F)C(F)(F)C(F)(F)CCI`, the outcome is reported as “inactive”. In the case of `CC(C)(C)c1cc(CCC(=O)NCCCCCCNC(=O)CCc2cc(C(C)(C)C)c(O)c(C(C)(C)C)c2)cc(C(C)(C)C)c1O`, the outcome is reported as “inactive”. For `OCC(F)(F)C(F)(F)C(F)(F)C(F)(F)C(F)(F)C(F)(F)CO`, the outcome was “inactive”. `O=C(c1ccccc1)c1ccc(O)cc1O` was tested, and the outcome was “inactive”. `Cc1cc(C)c(O)c(C(C)(C)C)c1` was tested, and the AC50 was 20 µM (active). In the case of `Cc1cnccn1`, the outcome is reported as “inactive”. `O=C=Nc1cccc2c(N=C=O)cccc12` was tested, and the outcome was “inactive”. In the case of `O=C(O)CCC(F)(F)C(F)(F)C(F)(F)C(F)(F)C(F)(F)C(F)(F)C(F)(F)F`, the outcome is reported as “inactive”. `COC(F)(C(F)F)C(F)(F)F` (configuration not stated) was tested, and the outcome was “inactive”. In the case of `CCOC(=O)CC(=O)C(F)(F)C(F)(F)F`, the outcome is reported as “inactive”. For `OC(O)C(F)(F)C(F)(F)F`, the outcome was “inactive”. `OCCCC(F)(F)C(F)(F)C(F)(F)C(F)(F)C(F)(F)C(F)(F)C(F)(F)C(F)(F)F` was tested, and the AC50 was 19.6 µM (active) and 20.6 µM (active). With `CO[Si](C)(CCC(F)(F)C(F)(F)C(F)(F)C(F)(F)C(F)(F)C(F)(F)F)OC` the outcome was “inactive”. `O=C=NCc1cccc(CN=C=O)c1` was tested, and the outcome was “inactive”. For `Nc1cc([N+](=O)[O-])cc(Cl)c1O`, the outcome was “inactive”. For `C=CC(=O)OCCC(F)(F)C(F)(F)C(F)(F)C(F)(F)F`, the outcome was “inactive”. In the case of `NCC(F)(F)C(F)(F)C(F)(F)C(F)(F)C(F)(F)C(F)(F)C(F)(F)C(F)(F)F`, the outcome is reported as “inactive”. In the case of `OCC(F)(F)C(F)(F)C(F)(F)CO`, the outcome is reported as “inactive”. `O=S(=O)(O)CCC(F)(F)C(F)(F)C(F)(F)C(F)(F)C(F)(F)C(F)(F)C(F)(F)C(F)(F)F` was tested, and the outcome was “inactive”. For `O=C1c2c(O)ccc(Nc3ccc(CCO)cc3)c2C(=O)c2c([N+](=O)[O-])ccc(O)c21`, the outcome was “inactive”. `CCOC(C=C(C)CCC=C(C)C)OCC` was tested, and the AC50 was 29.8 µM (active). With `NC(=O)C(F)(F)C(F)(F)C(F)(F)F` the outcome was “inactive”. `CCN(CC)c1ccc2c(c1)Oc1cc(N(CC)CC)ccc1C21OC(=O)c2ccccc21` was tested, and the AC50 was 4.05 µM (active). For `O=S(=O)(OCC(F)(F)F)C(F)(F)C(F)(F)C(F)(F)C(F)(F)F`, the outcome was “inactive”. In the case of `OCCCCC(F)(F)C(F)(F)C(F)(F)C(F)(F)F`, the outcome is reported as “inactive”. For `O=C(O)CCC(F)(F)C(F)(F)C(F)(F)F`, the outcome was “inactive”. `O=C(O)C(F)(F)OC(F)(F)C(F)(F)OC(F)(F)C(F)(F)OC(F)(F)F` was tested, and the outcome was “inactive”. `C[Si](Cl)(Cl)CCC(F)(F)C(F)(F)C(F)(F)C(F)(F)C(F)(F)C(F)(F)F` was tested, and the outcome was “inactive”.

What follows are compounds tested on Monokine induced gamma interferon (MIG), CXCL9 (gene 4283) (assay: BSK_3C_MIG: BioMAP Diversity Plus: 3C Assay for Monokine induced gamma interferon (MIG) Biomarker Activity (AID 2283021;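 as to AC50: MIG protein level measured by immunoassay in the treated endothelial cultures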)). Conditions: primary human endothelial cells (HUVEC); actives raise or lower the signal.
Summary of the method: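 ELISA measurement of MIG in human umbilical vein endothelial cells 24 h after treatment. Cytotoxicity tracked by SRB staining in parallel cultures; gain or loss of signal fitted relative to DMSO.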
In the case of `CCN=C1C=CC(=C(c2ccc(N(CC)CC)cc2)c2ccc(N(CC)CC)cc2)c2ccccc21`, the AC50 is reported as 2.92 µM (active) and 3.32 µM (active). In the case of `OCC(O)CC(F)(F)C(F)(F)C(F)(F)C(F)(F)F` (configuration not stated), the outcome is reported as “inactive”. In the case of `C=CC(=O)OCC(F)(F)C(F)(F)C(F)(F)COC(=O)C=C`, the AC50 is reported as 24.7 µM (active) and 22.7 µM (active). In the case of `FC(F)(F)C(F)(F)C(F)(F)C(F)(F)C(F)(F)C(F)(F)C(F)(F)CCI`, the outcome is reported as “inactive”. With `CC(C)(C)c1cc(CCC(=O)NCCCCCCNC(=O)CCc2cc(C(C)(C)C)c(O)c(C(C)(C)C)c2)cc(C(C)(C)C)c1O` the outcome was “inactive”. In the case of `OCC(F)(F)C(F)(F)C(F)(F)C(F)(F)C(F)(F)C(F)(F)CO`, the outcome is reported as “inactive”. `O=C(c1ccccc1)c1ccc(O)cc1O` was tested, and the outcome was “inactive”. `Cc1cc(C)c(O)c(C(C)(C)C)c1` was tested, and the outcome was “inactive”. `Cc1cnccn1` was tested, and the outcome was “inactive”. For `O=C=Nc1cccc2c(N=C=O)cccc12`, the outcome was “inactive”. For `O=C(O)CCC(F)(F)C(F)(F)C(F)(F)C(F)(F)C(F)(F)C(F)(F)C(F)(F)F`, the outcome was “inactive”. For `COC(F)(C(F)F)C(F)(F)F` (configuration not stated), the outcome was “inactive”. For `CCOC(=O)CC(=O)C(F)(F)C(F)(F)F`, the outcome was “inactive”. `OC(O)C(F)(F)C(F)(F)F` was tested, and the outcome was “inactive”. For `OCCCC(F)(F)C(F)(F)C(F)(F)C(F)(F)C(F)(F)C(F)(F)C(F)(F)C(F)(F)F`, the AC50 was 50.9 µM (active) and 52.6 µM (active). For `CO[Si](C)(CCC(F)(F)C(F)(F)C(F)(F)C(F)(F)C(F)(F)C(F)(F)F)OC`, the outcome was “inactive”. For `O=C=NCc1cccc(CN=C=O)c1`, the outcome was “inactive”. With `Nc1cc([N+](=O)[O-])cc(Cl)c1O` the outcome was “inactive”. `C=CC(=O)OCCC(F)(F)C(F)(F)C(F)(F)C(F)(F)F` was tested, and the outcome was “inactive”. In the case of `NCC(F)(F)C(F)(F)C(F)(F)C(F)(F)C(F)(F)C(F)(F)C(F)(F)C(F)(F)F`, the outcome is reported as “inactive”. For `OCC(F)(F)C(F)(F)C(F)(F)CO`, the outcome was “inactive”. For `O=S(=O)(O)CCC(F)(F)C(F)(F)C(F)(F)C(F)(F)C(F)(F)C(F)(F)C(F)(F)C(F)(F)F`, the outcome was “inactive”. With `O=C1c2c(O)ccc(Nc3ccc(CCO)cc3)c2C(=O)c2c([N+](=O)[O-])ccc(O)c21` the AC50 was 34.2 µM (active). In the case of `CCOC(C=C(C)CCC=C(C)C)OCC`, the AC50 is reported as 36 µM (active). With `NC(=O)C(F)(F)C(F)(F)C(F)(F)F` the outcome was “inactive”. `CCN(CC)c1ccc2c(c1)Oc1cc(N(CC)CC)ccc1C21OC(=O)c2ccccc21` was tested, and the outcome was “inactive”. In the case of `O=S(=O)(OCC(F)(F)F)C(F)(F)C(F)(F)C(F)(F)C(F)(F)F`, the outcome is reported as “inactive”. In the case of `OCCCCC(F)(F)C(F)(F)C(F)(F)C(F)(F)F`, the outcome is reported as “inactive”. With `O=C(O)CCC(F)(F)C(F)(F)C(F)(F)F` the outcome was “inactive”. With `O=C(O)C(F)(F)OC(F)(F)C(F)(F)OC(F)(F)C(F)(F)OC(F)(F)F` the outcome was “inactive”. In the case of `C[Si](Cl)(Cl)CCC(F)(F)C(F)(F)C(F)(F)C(F)(F)C(F)(F)C(F)(F)F`, the outcome is reported as “inactive”.
